In PubChem BioAssay AID1768 (National Center for Advancing Translational Sciences (NCATS), 2009):
Hit rate of the full screen: of about 270,000 compounds, about 620 (0.23%) were called active. Another 12% or so got no clear call; they are omitted. Calls follow the shape of the dose curve; as a rule, active = well fitted inhibition curve with a large enough effect in the polarisation, with a control signal flat (not every such curve was filed as active); inconclusive = small, poorly fitted or top-dose-only effect, or effect the other way, or a change in a side signal; inactive = no such curve, though single readings can be large or run the other way; the % refers to the polarisation. The sample as a whole holds a higher share of actives than the screen did.

Biological target: Menin (Homo sapiens) (UniProt O00255)
Experiment: qHTS Assay for Inhibitors Targeting the Menin-MLL Interaction in MLL Related Leukemias: Competition With Texas Red Labeled MLL-derived Mutant Peptide; as to FP activity change, negative = inhibition: % of control where 0% means no effect
Details: fluorescence polarization; series mostly up to 61.6 µM; FP activity change, negative = inhibition: at the top concentration
Potency is read from the fitted curve at half-maximal effect.

Chain of Menin (Homo sapiens) (O00255 whole entry, looked up): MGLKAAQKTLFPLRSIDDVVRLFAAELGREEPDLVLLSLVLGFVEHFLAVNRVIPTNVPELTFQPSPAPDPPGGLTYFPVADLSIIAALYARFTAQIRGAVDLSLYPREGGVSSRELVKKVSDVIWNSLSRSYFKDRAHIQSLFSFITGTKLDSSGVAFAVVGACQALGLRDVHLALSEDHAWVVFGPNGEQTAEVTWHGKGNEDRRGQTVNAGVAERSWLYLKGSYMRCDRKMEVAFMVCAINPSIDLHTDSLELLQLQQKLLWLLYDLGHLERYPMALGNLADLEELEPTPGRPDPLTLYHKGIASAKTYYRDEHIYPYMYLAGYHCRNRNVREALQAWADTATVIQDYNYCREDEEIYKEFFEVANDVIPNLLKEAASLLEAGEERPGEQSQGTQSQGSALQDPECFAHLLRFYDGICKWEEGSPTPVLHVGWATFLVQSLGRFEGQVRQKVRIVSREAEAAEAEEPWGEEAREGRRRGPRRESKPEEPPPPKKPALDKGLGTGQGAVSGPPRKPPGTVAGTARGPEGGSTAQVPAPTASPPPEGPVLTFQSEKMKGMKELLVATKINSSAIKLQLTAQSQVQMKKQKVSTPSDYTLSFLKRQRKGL

FP activity change, negative = inhibition, inactive:
CC(C)c1ccc(NC(=O)C2CCCN(S(=O)(=O)c3cccnc3)C2)cc1 (configuration not stated) -12.3%
CCOc1ccc(N(CC(=O)NCCc2ccc(F)cc2)S(=O)(=O)c2ccccc2)cc1 -2.73%
Cc1ccc(N(Cc2cc3ccccc3[nH]c2=O)C(=O)c2cccs2)cc1 0.868%
Cc1cc(=O)oc2c(C)c(OC(C)C(=O)NC3CCN(Cc4ccccc4)CC3)ccc12 (configuration not stated) -2.55%
Cc1ccc(O)c(CNc2nc3ccccc3[nH]2)c1 4.64%
O=C1CN(Cc2ccccc2)S(=O)(=O)c2ccccc21 5.81%
COc1ccc(C(C(=O)NC(C)(C)C)N(Cc2ccc(F)cc2)C(=O)CCC(=O)Nc2cc(C)on2)cc1 (configuration not stated) -29.2%
COc1cccc(N(CC(=O)NCc2ccccc2)C(=O)CCC(=O)Nc2nccs2)c1 -4.88%
CCOc1ccc(C(C(=O)NC2CCCC2)N(C(=O)c2snc(C(N)=O)c2N)C2CCCC2)cc1 (configuration not stated) -24.3%
O=C(Nc1nc(-c2ccc(-c3ccccc3)cc2)cs1)c1cnccn1 -16.9%
CC1Sc2ccc(S(=O)(=O)CCC(=O)NCc3ccccc3Cl)cc2NC1=O (configuration not stated) 14.1%
Cc1c(C(=O)NCC(c2ccco2)N2CCCC2)oc2ccc(Cl)cc12 (configuration not stated) -16.2%
CN(C)c1ccnc(Oc2ccc(F)cc2)c1C#N 9.99%
Cc1ccc(/C=C2/SC(=S)N(CCC(=O)NCCCN3CCOCC3)C2=O)cc1 -14.8%
CC1CCN(C2=NC(=O)/C(=C/c3ccc(O)cc3)S2)CC1 -0.925%
CCOCCCn1c(SCC(=O)Nc2cc(OC)ccc2OC)nc2ccccc2c1=O 15.9%
CCOc1ccc(NC(=O)C2CCN(C(=O)N3CCOc4ccccc43)CC2)cc1 -10.2%
Cc1c(C)c2c(OCC(=O)NCCCO)cc3c(c2oc1=O)CCC(C)(C)O3 -20.7%
CC1C(=O)C(C)C(c2ccc(O)cc2)NC1c1ccc(O)cc1 (configuration not stated) 20.1%
Cc1ccc(C)c(N2CCN(C(=O)CCCn3c(=O)c4cccn4c4cccnc43)CC2)c1 -4.52%

Potency, active:
CN(C)c1ccc(N/C=C/C(=O)C(F)(F)F)cc1 28.2 µM
Cc1ccc(C(=O)NNC(=O)c2cc3cc4ccccc4nc3s2)cc1 17.8 µM
